RE007 growth inh – qHTS Assay for Inhibitors of the HIV-1 protein Vpr; S. pombe RE007 Vpr strain, BacTiter-Glo ATP luminescence, 24 h; Potency, µM (top dose mostly 92.2 µM), hits mostly inhibitors; actives 0.21% (n = 360,000); AID 651644, 2012; active = well fitted falling curve with a large enough effect; inconclusive = small, poorly fitted or top-dose-only effect; inactive = no such curve, though single readings can be large or run the other way; also: nearly all actives have a fitted effect of over 50% in size
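Fission yeast strain RE007, carrying one chromosomally integrated HIV-1 vpr copy, was seeded at OD 0.01 in PMG+AL medium with 23 nL pinned compound. After 24 h at 30 °C and 99% humidity, viability was read by BacTiter-Glo luminescence.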
Pf growth 96h – Primary qHTS for delayed death inhibitors of the malarial parasite plastid, 96 hour incubation; P. falciparum luciferase reporter growth, 96 h; actives 6.9% (n = 320,000); Potency, µM (top dose mostly 28.7 µM), actives largely listed as inhibitors; AID 504834, 2011
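Cell-based qHTS: luciferase-tagged P. falciparum in erythrocytes (2% hematocrit, 0.05% parasitemia final) incubated with compounds for 96 hours, 37 C, 5% CO2; luciferase detection reagent then added and luminescence measured.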
Pf growth 48h – Primary qHTS for delayed death inhibitors of the malarial parasite plastid, 48 hour incubation. P. falciparum luciferase growth in erythrocytes, 48 h. Potency, µM (highest dose often 28.7 µM), actives largely listed as inhibitors. actives 5.9% (n = 310,000). AID 504832, 2011
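Luminescence readout; reporter = integrated firefly luciferase in P. falciparum. RBC culture at 2% hematocrit, 0.1% parasitemia final, 37 C/5% CO2; decreased signal taken as growth inhibition.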
SARS PLpro yeast – qHTS of Yeast-based Assay for SARS-CoV PLP | S. cerevisiae expressing SARS-CoV PLpro, growth rescue | Potency, µM (doses to about 32.9 µM), usual class: activators | actives 0.19% (n = 330,000) | AID 485353, 2010; calls by dose curve; also: nearly all actives have a fitted effect of over 55% in size
NS1 function inh – qHTS Assay for Inhibitors of Influenza NS1 Protein Function; Potency, µM (highest dose often 46.1 µM); actives 0.4% (n = 270,000); AID 2326, 2010; calls by dose curve; also: actives are rising curves; nearly all actives have a fitted effect of over 50% in size
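Read-out: OD600 growth recovery of NS1-expressing budding yeast. Cells grown overnight at 30C in -URA glucose medium, washed, resuspended and diluted 1:100 in 2% galactose assay medium, pH 6.0. Same strain lacking NS1 served as positive control.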
Each line names hits and unclear results; the compound was inactive in the other large screens. Hits are enriched below; roughly 9.5% of the tested compounds scored in any of these assays. Unless noted, calls follow the shape of the dose curve; as a rule, active = well fitted inhibition curve with a large enough effect; inconclusive = small, poorly fitted or top-dose-only effect, or another doubt; inactive = no such curve, though single readings can be large or run the other way.

CCCCn1c(SCC(=O)NCc2cccs2)nc2c1c(=O)n(C)c(=O)n2C	Pf growth 96h 9.3µM (no result: Pf growth 48h)
Cc1cc(C)c2nc3nc(C)c(C)cc3c(N)c2c1	RE007 growth inh inconclusive, Pf growth 96h inconclusive, Pf growth 48h 4.15µM
Cc1ccc(S(=O)(=O)Cc2ccc(C(=O)N3CCC(C(N)=O)CC3)o2)cc1	Pf growth 96h 10.4µM
O=C(NCCCN1CCCC1=O)C1CCC(CNS(=O)(=O)c2ccc(Cl)cc2)CC1 (stereo unspecified)	Pf growth 96h 12µM
Nn1c(SCC(=O)Nc2ccc(N3CCOCC3)cc2)nnc1-c1ccccc1F	none (no result: NS1 function inh)
O=C(Cn1c(C(=O)N2CCc3ccccc3C2)cc2sccc21)c1ccccc1	Pf growth 48h 14.7µM, NS1 function inh inconclusive
Cn1c(SCC(=O)N/N=C/c2ccc([N+](=O)[O-])s2)nnc1-c1ccccc1	Pf growth 96h inconclusive, Pf growth 48h 6.57µM
CN1CCc2c(n(CC(O)CN3CCN(CCO)CC3)c3ccccc23)C1=O (stereo unspecified)	none (no result: NS1 function inh)
COCCn1c(-c2ccc(OC)cc2)c(-c2ccc(OC)cc2)oc1=O	Pf growth 96h 13.1µM, Pf growth 48h 8.28µM
COc1cccc(CCNC(=O)CC2C(=O)NCCN2CC(C)(C)C)c1 (stereo unspecified)	Pf growth 96h 14.7µM
COc1c(N2CCN(C(=S)NC3CC4CCC3C4)C(C)C2)c(F)cc2c(=O)c(C(=O)O)cn(C3CC3)c12 (stereo unspecified)	Pf growth 96h inconclusive, Pf growth 48h inconclusive
CCN1C[C@@H]2[C@@H]3C(=O)N(C)C(=O)[C@@H]3[C@](C)(C1=O)N2C(=O)c1ccc(F)cc1	none (no result: Pf growth 96h, Pf growth 48h, SARS PLpro yeast, NS1 function inh)
O=c1nc2ccccn2c2ccc(S(=O)(=O)N3CCCCC3)cc12	Pf growth 96h 6.57µM, Pf growth 48h 5.86µM
COC(=O)CCC(C)C1CCC2C3CCC4CC(O)CCC4(C)C3CC(O)C12C (stereo unspecified)	none (no result: Pf growth 96h, Pf growth 48h, SARS PLpro yeast, NS1 function inh)
COCCCN1CCN(C2Cc3ccccc3Sc3ccc(Cl)cc32)CC1 (stereo unspecified)	Pf growth 96h inconclusive, Pf growth 48h inconclusive
Cc1nn(-c2ccccc2)c(N2CCCC2)c1/C=N/NC(=S)Nc1ccccc1F	Pf growth 96h inconclusive, Pf growth 48h 10.4µM
Cc1nn(-c2ccccc2)c(N2CCCC2)c1/C=N/NC(=O)c1cc2ccccc2cc1O	Pf growth 96h inconclusive, Pf growth 48h inconclusive, NS1 function inh inconclusive
O=[N+]([O-])c1ccc(N2CCN(S(=O)(=O)c3ccc(Cl)c(Cl)c3)CC2)cc1NCCN1CCOCC1	Pf growth 96h 6.57µM, Pf growth 48h inconclusive
COC(=O)CCCC1=CC2=CC(=O)C(C)(OC(=O)c3cccs3)C(=O)C2=CN1Cc1ccc2c(c1)OCO2 (stereo unspecified)	Pf growth 96h inconclusive, Pf growth 48h 13.1µM, NS1 function inh inconclusive
CCN1C(=O)[C@H]2[C@@H](c3ccc(-c4ccccc4)c(OC)c3)N[C@@](Cc3ccccc3)(C(=O)OC)[C@H]2C1=O	Pf growth 96h 0.66µM, Pf growth 48h 1.9µM (no result: NS1 function inh)
CC(=O)Nc1ccc(NC(=O)c2cc(-c3cc(C)cc(C)c3O)n[nH]2)cc1	Pf growth 96h inconclusive, Pf growth 48h 11.7µM, NS1 function inh inconclusive
O=C(C1=C[C@@H](c2ccc(C(F)(F)F)cc2)C[C@@H](OCc2ccc(CO)cc2)O1)N1CCN(Cc2ccccc2)CC1	Pf growth 96h inconclusive, Pf growth 48h inconclusive
COC(=O)c1cc(CNC(=O)c2ccc(N3CCCC3)c([N+](=O)[O-])c2)ccc1OC	Pf growth 48h inconclusive
Cc1cc(Cl)ccc1OCC(=O)NCC(c1cccs1)N1CCOCC1 (stereo unspecified)	Pf growth 96h inconclusive, Pf growth 48h 13µM (no result: NS1 function inh)
CC(C)C[C@H]1CN=C(Nc2ccccc2)N1CC1CCC(C(C)(C)C)CC1 (stereo partly specified)	Pf growth 96h 7.4µM, Pf growth 48h 8.3µM (no result: NS1 function inh)
Cc1ccc(-c2cc(C(=O)Nc3ccc(S(=O)(=O)Nc4ncccn4)cc3)[nH]n2)c(O)c1C	Pf growth 96h 9.28µM, Pf growth 48h inconclusive
COc1ccc(CNC(=O)c2oc3ccc(S(=O)(=O)N4CCOCC4)cc3c2C)cc1	Pf growth 96h inconclusive, Pf growth 48h 11.7µM
Cc1nnc(-c2ccc(N3CCOCC3)c([N+](=O)[O-])c2)o1	none (no result: NS1 function inh)
CCC1(C)Cc2c(sc3nc(SC)nc(NCCN(C)C)c23)CO1 (stereo unspecified)	Pf growth 96h 3.7µM, Pf growth 48h inconclusive
O=C(Cn1c(=O)oc2cc(S(=O)(=O)N3CCCC3)ccc21)Nc1cccc(C(F)(F)F)c1	Pf growth 96h 11.7µM
COc1ccc(S(=O)(=O)Cc2ccc(C(=O)N3CCC(C(N)=O)CC3)o2)cc1	NS1 function inh inconclusive (no result: Pf growth 48h)
CCN(C(=O)Cn1c(=O)oc2cc(S(=O)(=O)N3CCCC3)ccc21)c1ccc(OC)cc1	Pf growth 48h inconclusive
COC(=O)C[C@](O)(CCCC(C)(C)O)C(=O)O[C@@H]1C(OC)=C[C@]23CCCN2CCc2cc4c(cc2[C@H]13)OCO4	Pf growth 96h 0.0067µM, Pf growth 48h 0.0095µM (no result: RE007 growth inh, SARS PLpro yeast, NS1 function inh)
O=C(C1=C[C@H](c2coc3ccccc3c2=O)C[C@H](OCCCCO)O1)N1CCN(Cc2ccccc2)CC1	Pf growth 96h inconclusive, Pf growth 48h inconclusive
Cc1ccccc1NS(=O)(=O)c1cccc2nsnc12	Pf growth 96h inconclusive
N#Cc1c(-c2ccco2)ccn(Cc2cccc(F)c2)c1=O	Pf growth 96h inconclusive, Pf growth 48h inconclusive (no result: NS1 function inh)
O=[N+]([O-])c1ccc(NCc2ccccc2N2CCC(CO)CC2)nc1	none
CN1C(=O)C2(OCC(COc3ccc(Cl)cc3)O2)c2ccccc21 (stereo unspecified)	none
CCCC(C)NC(=O)COc1ccc(Sc2ccc(OCC(=O)NC(C)CCC)cc2)cc1 (stereo unspecified)	Pf growth 96h inconclusive, Pf growth 48h 7.4µM
Clc1cccc2c1Sc1ccccc1CC2N1CCNCC1 (stereo unspecified)	Pf growth 96h 10µM, Pf growth 48h inconclusive
COCCCNC(=O)Cn1c(=O)oc2cc(S(=O)(=O)N3CC(C)CC(C)C3)ccc21 (stereo unspecified)	Pf growth 48h inconclusive
O=C(c1ccc(CS(=O)(=O)c2ccc(Br)cc2)o1)N1CCN(c2ncccn2)CC1	Pf growth 96h 1.85µM (no result: Pf growth 48h)
Clc1ccc(CSc2snnc2-c2ccccc2)cc1	Pf growth 96h inconclusive, Pf growth 48h 13.1µM
O=c1c2c(nc3c(-c4ccc(Cl)cc4)c[nH]n13)CCCC2	Pf growth 48h 4.65µM
CC1CCCCC1NC(=O)Cn1c(=O)oc2cc(S(=O)(=O)N3CCCC3)ccc21 (stereo unspecified)	Pf growth 96h 10.4µM
CC1=C(CC(=O)c2ccc(Cl)cc2)C(=O)c2ccccc2C1=O	Pf growth 96h inconclusive, Pf growth 48h 0.165µM
CC(C)C(=O)N1CCN(c2ccc([N+](=O)[O-])c(NC(C)c3ccccc3)c2)CC1 (stereo unspecified)	Pf growth 48h 9.28µM
CC(C)n1c(SCC(=O)N2CCCC2)nc2c1c(=O)n(C)c(=O)n2C	Pf growth 48h inconclusive
CCN1C(=O)[C@H]2[C@@H](c3ccc(-c4ccc(F)cc4)c(OC)c3)N[C@@](Cc3ccccc3)(C(=O)OC)[C@H]2C1=O	none (no result: Pf growth 96h, Pf growth 48h, NS1 function inh)
CC(=O)OCCn1c2nc(=O)[nH]c(=O)c-2nc2cc(C)c(C)cc21	Pf growth 96h inconclusive, Pf growth 48h inconclusive
Cc1ccc(-n2[nH]c(C)c(C=Nc3cc(C)ccn3)c2=O)cc1	RE007 growth inh 28µM, Pf growth 96h 7.4µM

Screens from PubChem.
